# Measurements as given in PubChem BioAssay (NCATS).
# Values joined by “and” are separate entries in the source; they are usually repeats but may differ in a detail not shown here. Equal entries are not always repeated. Records with an inconclusive call do not appear. Unmarked numbers belong to inactive results. Active and inactive are the calls of the source. The call rests on the fitted dose curve; in most records, active means well fitted activation curve with a large enough effect; inconclusive means small, poorly fitted or top-dose-only effect; inactive means no such curve, though single readings can be large or run the other way.
# Biological target: Cellular tumor antigen p53 (Homo sapiens) (UniProt P04637)
# Sequence (P04637 whole entry, looked up): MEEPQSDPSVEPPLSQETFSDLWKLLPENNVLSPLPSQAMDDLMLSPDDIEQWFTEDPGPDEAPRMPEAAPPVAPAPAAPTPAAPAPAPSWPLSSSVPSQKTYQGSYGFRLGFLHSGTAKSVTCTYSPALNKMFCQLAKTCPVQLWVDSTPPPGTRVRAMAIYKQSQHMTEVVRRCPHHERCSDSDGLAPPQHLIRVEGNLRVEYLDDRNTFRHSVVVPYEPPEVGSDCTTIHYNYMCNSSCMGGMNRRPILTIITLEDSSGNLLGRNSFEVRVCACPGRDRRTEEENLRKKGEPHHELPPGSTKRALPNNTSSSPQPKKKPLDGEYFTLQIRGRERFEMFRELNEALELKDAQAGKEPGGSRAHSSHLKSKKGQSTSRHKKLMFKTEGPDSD
# Experiment: Primary qHTS for small molecule compounds that upregulate eGFP-tagged delta133p53alpha (in N-terminal) cells. (AID 2060322); further: nearly all actives have a fitted effect of over 75% in size;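 on activation: series mostly up to about 56 µM; 0% = DMSO vehicle and 100% = reference activator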
# Details: NCI-H358 eGFP-delta133p53alpha fluorescence, 24 h; activation: hits give high values
# Procedure, shortened: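 NCI-H358 cells pre-induced 24 h with 10 ng/ml doxycycline to express N-terminal eGFP-delta133p53alpha, then dosed 24 h at 37C without doxycycline; fixed, Hoechst-stained, GFP intensity by laser scanning cytometry, normalized to DMSO (0%) and 57.5 uM 5-azacytidine (100%).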
# Potency means the concentration at half of the fitted maximal effect.
Compound,activation,Potency
N[C@H]1C(O)O[C@H](CO)[C@@H](O)[C@@H]1O (stereo not given in full),-0.837%,–
NC[C@H]1O[C@H](O[C@H]2[C@@H](O)[C@@H](O[C@H]3O[C@H](CO)[C@@H](O)[C@H](N)[C@@H]3O)[C@H](N)C[C@@H]2N)[C@H](N)C[C@H]1O,25.5%,–
O=C(O)c1ccccc1S,19.8%,–
COc1ccc2nc(SCc3ncc(C)c(OC)c3C)[nH]c2c1,7.34%,–
O=S1(=O)c2cccc3cccc(c23)N1CCCN1CCN(c2ccc(F)cc2)CC1,8.47%,–
CCCNC(C)C(=O)Nc1c(C)csc1C(=O)OC (stereo not given),-37.9%,–
CNC(=O)c1ccccc1Sc1ccc2c(C=Cc3ccccn3)n[nH]c2c1,-28.7%,–
CCN1CCCC1CN (stereo not given),3.35%,–
NCCNc1cccc2ccccc12,24.3%,–
O=C(O)/C=C\C(=O)O,-25.4%,–
CC[C@]12C=CCN3CC[C@@]4(c5cc([C@@]6(C(=O)OC)C[C@H]7C[C@@H](C(C)(F)F)CN(Cc8c6[nH]c6ccccc86)C7)c(OC)cc5N(C)[C@H]4[C@@](O)(C(=O)OC)[C@H]1OC(C)=O)[C@@H]32,-7.99%,–
CCOC1OC(=O)C[C@H]1NC(=O)[C@@H]1CCCN1C(=O)[C@@H](NC(=O)c1ccc(N)c(Cl)c1)C(C)(C)C (stereo not given in full),110%,–
CC12CCC(CC1)C(C)(C)O2,-0.565%,–
COc1cnc(NS(=O)(=O)c2ccc(N)cc2)nc1,2.51% and 10.3%,–
C[C@@]12C[C@@]3(O)O[C@@H](O1)[C@]1(COC(=O)c4ccccc4)[C@@H]3C[C@@]12O[C@@H]1O[C@H](CO)[C@@H](O)[C@H](O)[C@@H]1O,35.7%,–
N=C1SC(=Cc2ccc(-c3ccc4c(c3)C(=O)NC4=O)o2)C(=O)N1c1ccc(Br)cc1,54.1%,–
CC(C)CCCC(C)N (stereo not given),0.565%,–
Cc1c(I)c(=O)n(-c2ccccc2)n1C,-10.7%,–
O=C(CCl)Nc1ccc(S(=O)(=O)c2ccc(NC(=O)CCl)cc2)cc1,4.47%,–
C#C[C@]1(O)CC[C@H]2[C@@H]3CCC4=Cc5oncc5C[C@]4(C)[C@H]3CC[C@@]21C,-14.2%,–

Compound,activation,Potency
CC(O)COc1ccccc1 (stereo not given),-13%,–
CCCCN(CCCC)C(C(N)=O)c1ccc(OC)cc1 (stereo not given),20.9%,–
O=C1c2c(O)cccc2[C@@H]([C@@H]2O[C@H](CO)[C@@H](O)[C@H](O)[C@H]2O)c2cc(CO)cc(O)c21,-15.3%,–
CC(C)(C)C(=O)OCOC(=O)[C@@H]1N2C(=O)[C@@H](NC(=O)[C@H](N)c3ccccc3)[C@H]2SC1(C)C,7.53%,–
CN(C)[C@@H]1C(=O)C(C(N)=O)=C(O)[C@@]2(O)C(=O)C3=C(O)c4c(O)cccc4C[C@H]3C[C@@H]12,–,17.4 µM (active)
CC(C)OC(=O)[C@H](C)N[P@](=O)(OC[C@H]1O[C@@H](n2ccc(=O)[nH]c2=O)[C@](C)(F)[C@H]1O)Oc1ccccc1,15%,–
Cc1cc(=O)oc2cc(O[C@@H]3SC[C@@H](O)[C@H](O)[C@H]3O)ccc12,23.2%,–
COC(=O)C1=CO[C@@H](O)[C@@H]2C(CO)=CC[C@@H]12,4.38%,–
Cc1ccccc1OCC(O)CO (stereo not given),13%,–
COCCOCC(OC)OC,-6.69%,–
NC[C@H]1O[C@H](O[C@H]2[C@H](O)[C@@H](O[C@H]3O[C@H](CO)[C@@H](O)[C@H](N)[C@H]3O)[C@H](N)C[C@@H]2N)[C@H](N)[C@@H](O)[C@@H]1O,-10.7%,–
CCCCOC(=O)c1ccc(O)cc1,-13%,–
C[N+](C)(C)CC[N+]1(C)Cc2c(Cl)c(Cl)c(Cl)c(Cl)c2C1,-1.69%,–
CO[C@H]1C=CO[C@@]2(C)Oc3c(C)c(O)c4c(O)c(c(C=NN5CCN(C)CC5)c(O)c4c3C2=O)NC(=O)C(C)=CC=C[C@H](C)[C@H](O)[C@@H](C)[C@@H](O)[C@@H](C)[C@H](OC(C)=O)[C@H]1C,3.33%,–
Cc1cc(O)c(C)c(C)c1O,17.5%,–
Cc1cccn2c(=O)c(-c3nnn[nH]3)cnc12,-7.34%,–
CN[C@H](CC(C)C)C(=O)N[C@H]1C(=O)N[C@@H](CC(N)=O)C(=O)N[C@@H]2C(=O)N[C@H]3C(=O)N[C@H](C(=O)N[C@H](C(=O)O)c4cc(O)cc(O)c4-c4cc3ccc4O)[C@H](O)c3ccc(c(Cl)c3)Oc3cc2cc(c3O[C@@H]2O[C@H](CO)[C@@H](O)[C@H](O)[C@@H]2O[C@H]2C[C@](C)(N)[C@H](O)[C@H](C)O2)Oc2ccc(cc2Cl)[C@H]1O,4.73%,–
CCNC(=O)Nc1ccc(Oc2ncnc(N)c2C=NOC)cc1Cl,-10.2%,–
C[C@@H]1C[C@H]2[C@@H]3CCC4=CC(=O)C=C[C@]4(C)[C@@]3(F)[C@@H](O)C[C@]2(C)[C@@]1(O)C(=O)COC(=O)c1ccncc1,-8.37%,–
CC(=O)OC[C@H]1O[C@@H](n2cnc(N)nc2=O)[C@H](OC(C)=O)[C@@H]1OC(C)=O,-22.3%,–
